Measurements taken from PubChem BioAssay AID686978 (National Center for Advancing Translational Sciences (NCATS), 2013).
Screen size: about 420,000 compounds; about 64,000 (15%) were called active. Roughly 27% stayed inconclusive and do not appear here. The call rests on the fitted dose curve; in most records, active means well fitted inhibition curve with a large enough effect; inconclusive means small, poorly fitted or top-dose-only effect; inactive means flat fitted curve, though single readings scatter. Only a sample is shown. A call without a number means that no potency is given here.

Assay: qHTS for Inhibitors of human tyrosyl-DNA phosphodiesterase 1 (TDP1): qHTS in cells in absence of CPT; further: nearly all actives have a fitted effect of over 55% in size
Settings: DT40 Tdp1-/- hTDP1 cells, no CPT, ATP luminescence, 48 h; activity change, negative = growth inhibition: at 46.2 µM (top of the series)
Method in brief: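 DT40 Tdp1-/-;hTDP1 cells, no CPT (DMSO vehicle only), 400 cells/well; compounds pin-transferred; ≥48 hr, 37 °C; CellTiter-Glo 30 min RT dark, luminescence read.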
Potency means the concentration at half of the fitted maximal effect.

Row | SMILES | Potency
1 | C#CCN(C[C@@H]1[C@@H](OC(=O)NC2CC2)[C@@H](OC(=O)NC2CC2)Cn2c(=O)ccc(=O)n21)S(=O)(=O)c1ccc(C)cc1 | 14.6 µM (active)
2 | CCC(=O)c1ccc(OC(=O)/C=C/c2cc(OC)c(OC)c(OC)c2)cc1 | inactive
3 | Cc1cc(C(=O)N/N=C/c2ccc(O)c([N+](=O)[O-])c2)c(C)n1-c1ccc(F)cc1 | inactive
4 | O=C(COc1ccc(Cl)cc1)NC(=S)Nc1ccccc1N1CCOCC1 | inactive
5 | CC(=O)Nc1c(C)nn(-c2ccccc2)c1N1CCC(C(=O)Nc2cc(Cl)ccc2C)CC1 | inactive
6 | O=c1c(-c2ccccc2)coc2c(CN3CCOCC3)c(O)ccc12 | inactive
7 | COc1cc(-c2cc(C(=O)OCC(=O)Nc3ccc4c(c3)OCO4)c3ccccc3n2)cc(OC)c1OC | inactive
8 | COCCN(C(=O)CC1CCCCC1)c1c(N)n(CC(C)C)c(=O)[nH]c1=O | inactive
9 | Cc1nn(CC(=O)NC2CCCCC2)c(=O)c2cccn12 | inactive
10 | COc1ccccc1C(=O)NC(=S)Nc1ccc(N2CCOCC2)cc1 | 0.206 µM (active)
11 | CC(C)CN(C(=O)CSc1ncnc2sccc12)C1CCS(=O)(=O)C1 (stereo not given) | inactive
12 | CCn1cc(C(=O)NCc2ccccc2)c(=O)c2cc(S(=O)(=O)N3CCCCC3)ccc21 | 7.31 µM (active)
13 | CCOC(=O)c1c(NC(=O)CSc2nccc(=O)[nH]2)sc(C)c1C | inactive
14 | CC1CCCCN1CC(=O)NCc1ccc2c(c1)OCO2 (stereo not given) | inactive
15 | CCN(CC)CC(=O)c1c[nH]c2ccc(OC)cc12 | inactive
16 | Cc1cccc(N2C(=O)N3[C@H](c4ccc(F)cc4)[C@@H]4C(=O)N(C5CCCCC5)C(=O)[C@@H]4[C@]3(Cc3ccccc3)C2=O)c1 | inactive
17 | Cn1c(N)cc(-c2ccc(F)cc2)c(C#N)c1=O | inactive
18 | O=c1c2ccccc2ncn1CCCCOc1ccccc1F | inactive
19 | Cc1csc(Nc2ccc(Cl)cc2)[n+]1-c1ccc(Cl)cc1 | 25.9 µM (active)
20 | C#CCOCCOCCOCCNc1nc(N2CCOCC2)nc(N2CCN(C(=O)[C@H](Cc3ccc(O)cc3)n3cc(CCO)nn3)CC2)n1 | inactive
21 | CC(OC(=O)CNC(=O)c1ccco1)C(=O)Nc1ccc(Cl)cn1 (stereo not given) | inactive
22 | CCOC(=O)N1CCC(NC(=O)C(NS(=O)(=O)c2ccc3c(c2)CCN3C(=O)CC)C(C)C)CC1 (stereo not given) | inactive
23 | CCC(C)(C)c1ccc(OCC(=O)N(C)C)c(C(C)(C)CC)c1 | 18.4 µM (active)
24 | Oc1ccc(-n2nnnc2SCc2c(F)cccc2Cl)cc1 | inactive
25 | Cc1ccc(C(=O)Nc2ncccc2C)cc1S(=O)(=O)N1CCOCC1 | inactive
26 | Cc1c(Cl)cccc1NC(=S)NCC(O)c1ccccc1 (stereo not given) | inactive
27 | CCOC(=O)c1ccc(NC(=O)Cn2nnc(-c3ccc(C)cc3)n2)cc1 | inactive

Row | SMILES | Potency
28 | O=C(CC1N=C2c3ccccc3N=C(SCc3ccccc3Cl)N2C1=O)NCc1ccco1 (stereo not given) | inactive
29 | CCCCCCCCCCCCCCCC(=O)OC/C=C(C)/C=C/C=C(C)/C=C/C1=C(C)CCCC1(C)C | inactive
30 | CC(C)CCN1CCN(Cc2cn[nH]c2C2CCCCC2)CC1CCO (stereo not given) | inactive
31 | CC1(C)OC(=O)C2=C(CC(c3ccccc3)OC2CCc2ccccc2)O1 (stereo not given) | 23.1 µM (active)
32 | CCOCCCNC(=O)C(NC(=O)c1ccccc1O)c1ccccc1 (stereo not given) | inactive
33 | CN(C)c1ccc(N/C=C/C(=O)C(F)(F)F)cc1 | inactive
34 | COc1ccc(C(=O)CSc2nccc(=O)[nH]2)cc1 | inactive
35 | Cc1nc2ccccc2c(=O)n1CCCn1ccnc1 | inactive
36 | O=C1c2oc3ccccc3c(=O)c2C(c2cccc(O)c2)N1c1ccccn1 (stereo not given) | 20.6 µM (active)
37 | Cc1cccc(NC(=O)Cc2ccc(Br)cc2)n1 | inactive
38 | CN(N)c1nc(N2CCCC2)nc(N2CCCC2)n1 | inactive
39 | COc1cccc(OCC(=O)NNC(=O)c2cnccn2)c1 | inactive
40 | O=C(Nc1ccc(S(=O)(=O)N2CCOCC2)cc1)c1ccc2ncsc2c1 | inactive
41 | COc1ccc(Br)cc1/C=N/Nc1ccc(S(=O)(=O)Nc2ccccc2C(=O)O)cc1[N+](=O)[O-] | inactive
42 | NC(=O)CSc1nnc(NC(=O)c2ccc3ccccc3c2)s1 | inactive
43 | Cc1cc(C)c2c(c1)cc(C)c1nnc(SCC(=O)Nc3cc(C)on3)n12 | 11.6 µM (active)
44 | Cc1cccc(CN2CCC(n3nccc3NC(=O)c3ccccc3C)CC2)n1 | inactive
45 | COc1ccc(S(=O)(=O)N2CCN(CC(=O)N3CCOCC3)CC2)cc1OC | inactive
46 | Cc1nc(N2CCCC2C(=O)O)c2oc3ccccc3c2n1 (stereo not given) | inactive
47 | Cc1ccc(C)c(N2CCN(Cc3nnc(-c4ccccc4)o3)CC2)c1 | inactive
48 | CCOC(=O)C1(Cc2cccc(OC)c2)CCCN(C(=O)CCSC)C1 (stereo not given) | inactive
49 | Nc1cc(N)nc(SCc2ccc(Cl)cc2)n1 | inactive
50 | CCCC(C)C(=O)Nc1ccc(NC(C)=O)cc1 (stereo not given) | inactive
51 | COc1cc(NC(=O)CCNC(=O)Cn2ccc3ccccc3c2=O)cc(OC)c1OC | inactive
52 | O=C(NCc1ccccc1)C1CCCN(c2nc3ccsc3c(=O)s2)C1 (stereo not given) | inactive
53 | COc1ccc(O)c(/C=N/N=C/c2cccc([N+](=O)[O-])c2)c1 | inactive
54 | Cc1nc(C)c(-c2csc(NCCc3ccccc3)n2)s1 | 13 µM (active)

Row | SMILES | Potency
55 | CC(=O)Cn1ncc(N2CCOCC2)c(Br)c1=O | inactive
56 | O=C(c1cc(C2CCCCN2S(=O)(=O)c2ccccc2)on1)N1CCOCC1 (stereo not given) | inactive
57 | CN(NC(=O)c1ccccc1)c1nc2ccccc2nc1C(F)(F)F | 7.31 µM (active)
58 | O=C(Nc1cccc([N+](=O)[O-])c1)Nc1ccc(Cl)cn1 | inactive
59 | CCOc1cc2[nH]c(=S)n(CCN3CCCCC3C)c(=O)c2cc1OCC (stereo not given) | inactive
60 | CCc1nc(N2CCN(C(C)=O)CC2)c2c3c(sc2n1)CCCC3 | inactive
61 | COc1ccc(CNC(=O)CCCn2nc(C)c([N+](=O)[O-])c2C)cc1 | inactive
62 | CC1(c2ccc3ccccc3c2)NC(=O)N(CC(N)=O)C1=O (stereo not given) | inactive
63 | COc1ccc(CCNC(=O)c2c3c(nc4ccccc24)C(=O)N(C2CCCCC2)C3)cc1OC | 23.1 µM (active)
64 | CCCCN1C(=O)/C(=C/C=C2/C=Cc3ccccc3N2CC)SC1=S | 8.2 µM (active)
65 | Cn1c2ccccc2c(=O)c2c(=O)n(Cc3ccco3)c(COc3ccccc3)nc21 | 14.6 µM (active)
66 | COc1cc(CN2CCNC(=O)C2CC(=O)NCCc2ncccc2C)cc(OC)c1 (stereo not given) | inactive
67 | CCCCn1nnnc1NCc1cc(OC)c(OC)c(OC)c1 | inactive
68 | C#CCN(C[C@H]1[C@H](OC(=O)NC2CCCC2)[C@H](OC(=O)NC2CCCC2)C[C@H]2C(=O)N(c3ccccc3)C(=O)[C@@H]12)S(=O)(=O)c1ccc(C)cc1 | inactive
69 | Cc1ccc(S(=O)(=O)N(C)C)cc1NC(=O)c1ccccc1Br | inactive
70 | CC(OC(=O)c1c(F)cccc1F)C(=O)NCCC1=CCCCC1 (stereo not given) | inactive
71 | C=CCn1c(SCC(=O)CC(=O)OCC)nc2cc(C(=O)N3CCC(C(N)=O)CC3)ccc2c1=O | inactive
72 | O=C(c1ccc(Cl)c(S(=O)(=O)N2CCCCCC2)c1)N1CCN(c2ccc(O)cc2)CC1 | inactive
73 | COC(=O)c1ccc2nc(-c3ccc(F)cc3)c(Cc3ccc(C)cc3)n2c1 | inactive
74 | COC(=O)[C@]12CCCCC=C1N(Cc1ccc3c(c1)OCO3)C(=O)[C@H](CC(=O)N1CCOCC1)C2 | inactive
75 | Cc1ccc(-n2c(SCC(=O)NCc3ccc4c(c3)OCO4)nnc2-c2cccnc2)c(C)c1 | inactive
76 | CN1CCN(NC(=O)c2ccc(S(=O)(=O)N3CCCCCC3)cc2)CC1 | inactive
77 | COc1cc2nc(NCC(C)c3ccccc3)n3nc(-c4ccccc4)nc3c2cc1OC (stereo not given) | 13 µM (active)
78 | CN1C(=O)c2ccc(NC(=O)C3CCCCC3)cc2C1=O | inactive
79 | COc1ccc(S(=O)(=O)Nc2ccc3cn[nH]c3c2)cc1[N+](=O)[O-] | inactive
80 | COc1ccccc1NC(=O)C1=C(C)Nc2nc3ccccc3n2C1c1cccs1 (stereo not given) | 3.26 µM (active)
81 | O=C(Nc1ccc(-c2nc3cc(NC(=O)c4ccccc4Cl)ccc3o2)cc1)c1ccccc1Cl | 2.91 µM (active)

Row | SMILES | Potency
82 | N#CC(C(N)=O)=C1CCC2(CC1)OCCCCO2 | inactive
83 | Cc1nc2ccc(C(=O)O)cc2[nH]1 | inactive
84 | CCCCCCn1c(CN2CCCCC2)nc2c1c(=O)n(C)c(=O)n2C | 20.6 µM (active)
85 | COc1ccccc1-c1nnc(SCC(=O)Nc2cc(C)on2)o1 | inactive
86 | CCOc1ccc(NC(=S)N2CCC(NC(=O)c3ccccc3)CC2)cc1 | inactive
87 | CCOC(=O)[C@]12CCC=C1N(Cc1cccc3ccccc13)C(=O)[C@H](CC(=O)NCc1cccc(C(F)(F)F)c1)C2 | 23.1 µM (active)
88 | COc1ccc(N2C(=O)CC(Nc3ccc(F)cc3)C2=O)c([N+](=O)[O-])c1 (stereo not given) | inactive
89 | COc1ccc(C(=O)NC2CC(C)(C)NC(C)(C)C2)cc1OC | inactive
90 | c1ccc2c(NC3C4CC5CC(C4)CC3C5)nc(N3CCOCC3)nc2c1 (stereo not given) | 20.6 µM (active)
91 | Nc1nc(C23CC4CC(CC(C4)C2)C3)cs1 | inactive
92 | CCOc1cc(C(=O)Nc2c(C)ccc3nsnc23)cc(OCC)c1OCC | inactive
93 | O=c1[nH]c2c(c(=O)n1Cc1ccccc1)CCC2 | inactive
94 | COc1ccc(-n2ncc3c(SCC(=O)NNC(C)=O)ncnc32)cc1 | inactive
95 | CC(C)c1ccc(OCC(O)Cn2cnc3ccccc32)cc1 (stereo not given) | 14.6 µM (active)
96 | Cc1ccc(-n2c(C)cc(/C=N/Nc3ccc([N+](=O)[O-])cn3)c2C)c(C)c1 | 23.1 µM (active)
97 | CCc1ccc(-c2nnn(Cc3nc4ccccc4s3)n2)cc1 | inactive
98 | Cc1ccc(CNC(=O)CCNS(=O)(=O)c2ccc3c(c2)oc(=O)n3C)cc1 | inactive
99 | COc1ccccc1N(C)C(=O)c1cc(S(=O)(=O)N2CCc3ccccc32)cn1C | 25.9 µM (active)
100 | CCc1nnc(NC(=O)CCC(=O)N2CCN(c3cc(C)ccc3C)CC2)s1 | inactive
101 | NC(=O)CSc1oc(-c2cccs2)nc1S(=O)(=O)c1ccccc1 | inactive
102 | CCc1ccc(Nc2nn3c(=O)c4cc5c(cc4nc3s2)OCO5)cc1 | inactive
103 | Cc1ccc(NC(=O)CN(C)S(=O)(=O)c2cnc[nH]2)cc1C | inactive
104 | Nc1nc2ncccn2c1-c1ccccc1 | inactive
105 | CC(C)c1c(O)nc(SCCOc2ccc(Cl)cc2)[nH]c1=O | inactive
